# Assay results published in PubChem BioAssay (NCATS).
# Active and inactive are the calls of the source. The call rests on the fitted dose curve; in most records, active means well fitted curve in the direction sought with a large enough effect; inactive means no such curve, though single readings can be large or run the other way.
# Target: Alpha-galactosidase (Coffea arabica) (UniProt Q42656)
# Experiment: Counterscreen for Glucocerebrosidase Inhibitors: qHTS Assay for Coffee Bean alpha-Galactosidase at pH 5.9 (AID 998)
# Method in brief: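 Green coffee bean enzyme (2 nM) with 4-methylumbelliferyl alpha-D-galactopyranoside (80 uM) in 50 mM citric acid, 0.005% Tween-20, pH 5.9, 20 min at room temperature; compounds 0.7 nM–77 uM. Stopped at pH 10, fluorescence Ex365/Em440; Hill-fit AC50.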
# Alpha-galactosidase (Coffea arabica), sequence (Q42656 whole entry, looked up): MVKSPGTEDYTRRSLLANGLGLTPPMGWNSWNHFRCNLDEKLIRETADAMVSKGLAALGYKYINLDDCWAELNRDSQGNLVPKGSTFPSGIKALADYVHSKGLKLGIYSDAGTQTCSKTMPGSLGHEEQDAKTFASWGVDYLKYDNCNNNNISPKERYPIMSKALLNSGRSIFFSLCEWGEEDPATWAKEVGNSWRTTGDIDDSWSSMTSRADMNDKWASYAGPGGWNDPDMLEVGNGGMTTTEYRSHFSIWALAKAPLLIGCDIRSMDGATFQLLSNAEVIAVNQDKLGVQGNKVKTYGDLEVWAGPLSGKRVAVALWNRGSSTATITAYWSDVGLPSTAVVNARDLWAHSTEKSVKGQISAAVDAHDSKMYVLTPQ
structure (smiles),measurement,value
CNC(=O)Oc1ccc2c(c1)[C@@]1(C)CCN(C)[C@@H]1N2C,outcome,inactive
